Where a name gives a salt, the structure may show the parent alone.
What was measured:
Conditions in all cases: 20 µM; incubation time: 27 h, anaerobic, 37 °C;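 for the amine columns active = adjusted P below 0.05 in both replicates with a change the same way and a mean fold change under 0.8 or over 1.25; inactive = the rest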
[1] = tested on: Clostridium sporogenes DSM 1664; test: growth (OD595) fold change vs plate DMSO controls (fold change (ratio)); higher = more growth
How it was run: (§1)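 Anaerobic mGAM cultures in 96-well plates were grown for 27 h at 37 °C, and absorbance was then read at 595 nm. After blank and compound background correction with 20 µM compound solutions in water, a calibration factor of 5 gave OD. Growth is the fold change relative to the median of each plate's DMSO controls. Values are means of 2 biological replicates, with fold changes above 1.5 set to NA.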

[2] = tested on: Escherichia coli IAI1; test: as above
How it was run: as §1

[3] = tested on: Klebsiella aerogenes DSM 30053; test: as above
How it was run: as §1

[4] = tested on: Ruminococcus gnavus DSM 108212; test: as above
How it was run: as §1

[5] = tested on: Klebsiella aerogenes DSM 30053; test: fold change of Histamine concentration vs plate DMSO controls (fold change (ratio)); higher = more amine produced, active = hit call of the paper (significant change in both replicates, either direction)
How it was run: (§2)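 Using LC–triple-quadrupole MS with dynamic MRM, amines were quantified against external calibration curves and corrected for drift within each batch. Samples were whole anaerobic mGAM cultures of four gut strains, grown 27 h at 37 °C from OD 0.1 before 1:1 dilution, extracted with cold acetonitrile/methanol containing 0.1% formic acid and centrifuged. Compounds were present at 20 µM final (sweeteners at 50 µM final). The numbers are fold changes versus plate DMSO controls, each the mean of 2 biological replicates.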

[6] = tested on: Clostridium sporogenes DSM 1664; test: fold change of Tryptamine concentration vs plate DMSO controls (fold change (ratio)); higher = more amine produced, active = hit call of the paper (significant change in both replicates, either direction)
How it was run: as §2

[7] = tested on: Ruminococcus gnavus DSM 108212; test: as above
How it was run: as §2

[8] = tested on: Escherichia coli IAI1; test: fold change of Putrescine concentration vs plate DMSO controls (fold change (ratio)); higher = more amine produced, active = hit call of the paper (significant change in both replicates, either direction)
How it was run: as §2

[9] = tested on: Klebsiella aerogenes DSM 30053; test: as above
How it was run: as §2

[10] = tested on: Escherichia coli IAI1; test: fold change of Cadaverine concentration vs plate DMSO controls (fold change (ratio)); higher = more amine produced, active = hit call of the paper (significant change in both replicates, either direction)
How it was run: as §2

[11] = tested on: Klebsiella aerogenes DSM 30053; test: as above
How it was run: as §2

[12] = tested on: Ruminococcus gnavus DSM 108212; test: fold change of 2-Phenylethylamine concentration vs plate DMSO controls (fold change (ratio)); higher = more amine produced, active = hit call of the paper (significant change in both replicates, either direction)
How it was run: as §2

Compound	growth [1]	growth [2]	growth [3]	growth [4]	fold change of Histamine concentration [5]	fold change of Tryptamine concentration [6]	fold change of Tryptamine concentration [7]	fold change of Putrescine concentration [8]	fold change of Putrescine concentration [9]	fold change of Cadaverine concentration [10]	fold change of Cadaverine concentration [11]	fold change of 2-Phenylethylamine concentration [12]
CC(=O)OCC1=C(C(=O)O)N2C(=O)[C@@H](N)[C@H]2SC1 [Cephalosporanic acid, 7-amino]	1.05	1.05	0.979	0.924	1.07 (inactive)	1.04 (inactive)	0.949 (inactive)	1.05 (inactive)	1.01 (inactive)	1 (inactive)	0.985 (inactive)	0.942 (inactive)
CCOC(=O)OC1=C(c2cc(C)ccc2C)C(=O)N[C@]12CC[C@@H](OC)CC2	0.93	1.02	0.993	0.921	1.01 (inactive)	0.974 (inactive)	1.02 (inactive)	1 (inactive)	1 (inactive)	0.963 (inactive)	1 (inactive)	1.04 (inactive)
N#C/N=C1\SCCN1Cc1ccc(Cl)nc1	1.01	0.969	0.996	1	0.995 (inactive)	1 (inactive)	1 (inactive)	1.04 (inactive)	0.994 (inactive)	0.991 (inactive)	1 (inactive)	1.03 (inactive)
CNC(=O)ON=C(C)SC	1.01	0.969	1	0.984	1.04 (inactive)	1.06 (inactive)	1.06 (inactive)	1 (inactive)	0.967 (inactive)	0.892 (inactive)	1 (inactive)	1.09 (inactive)
CC(C)c1cccc(C(C)C)c1O [Propofol]	1.24	1.01	1	1.03	1.05 (inactive)	0.931 (inactive)	0.964 (inactive)	0.865 (inactive)	1.01 (inactive)	1.34 (active)	0.989 (inactive)	0.908 (inactive)
CC[C@@]1([C@@H]2O[C@@H]([C@H]3O[C@@](O)(CO)[C@H](C)C[C@@H]3C)C[C@@H]2C)CC[C@H]([C@]2(C)CC[C@]3(C[C@H](O)[C@@H](C)[C@@H]([C@@H](C)[C@@H](OC)[C@H](C)C(=O)O)O3)O2)O1 [Monensin sodium salt]	0.0614	1.09	1	0.204	0.975 (inactive)	0.0398 (active)	0.0682 (active)	1.09 (inactive)	1 (inactive)	0.966 (inactive)	0.999 (inactive)	0.0948 (active)
S=C(NC1CCCCC1)N1CCC(c2cnc[nH]2)CC1 [Thioperamide maleate]	0.957	1.03	1.02	1.03	1.07 (inactive)	1.05 (inactive)	1.02 (inactive)	0.98 (inactive)	1.02 (inactive)	0.951 (inactive)	0.987 (inactive)	1.01 (inactive)
NC(=O)OCCCc1ccccc1 [Phenprobamate]	0.892	0.995	0.992	0.943	0.97 (inactive)	0.987 (inactive)	0.96 (inactive)	1.34 (inactive)	0.99 (inactive)	0.952 (inactive)	0.984 (inactive)	0.943 (inactive)
Cc1cc(C)nc(Nc2ccccc2)n1	0.995	1.06	0.999	1.01	0.986 (inactive)	1 (inactive)	1 (inactive)	1.05 (inactive)	1.02 (inactive)	1.05 (inactive)	1.02 (inactive)	1.04 (inactive)
CC[C@@H](C(N)=O)N1CCCC1=O [Levetiracetam]	1.02	1.01	1.08	0.829	0.827 (inactive)	1.06 (inactive)	1.07 (inactive)	1.06 (inactive)	0.951 (inactive)	1.02 (inactive)	1.05 (inactive)	1.07 (inactive)
CCN(CC)C(C)C(=O)c1ccccc1 (configuration not stated) [Amfepramone hydrochloride]	1.04	1.05	1.02	1.06	0.955 (inactive)	1.03 (inactive)	1.06 (inactive)	1.06 (inactive)	0.982 (inactive)	0.938 (inactive)	1.01 (inactive)	1.06 (inactive)
O=C(O)CNCP(=O)(O)O	0.851	1.02	0.976	0.965	1.03 (inactive)	0.931 (inactive)	0.98 (inactive)	0.961 (inactive)	1.02 (inactive)	0.991 (inactive)	1.03 (inactive)	0.966 (inactive)
CSc1nnc(C(C)(C)C)c(=O)n1N	0.994	1.01	1	0.945	0.976 (inactive)	0.982 (inactive)	1.07 (inactive)	0.945 (inactive)	0.978 (inactive)	0.959 (inactive)	1.04 (inactive)	1.13 (inactive)
O=C(NC(=O)c1c(F)cccc1F)Nc1ccc(Cl)cc1	1.04	0.979	1.02	0.975	1.01 (inactive)	0.919 (inactive)	0.999 (inactive)	0.982 (inactive)	1.05 (inactive)	1.01 (inactive)	1.03 (inactive)	0.98 (inactive)
N#Cc1nn(-c2c(Cl)cc(C(F)(F)F)cc2Cl)c(N)c1[S+]([O-])C(F)(F)F (configuration not stated) [Fipronil]	1.26	1.11	1.1	1.28	0.947 (inactive)	1.05 (inactive)	1 (inactive)	1.03 (inactive)	0.981 (inactive)	1.01 (inactive)	1 (inactive)	1.04 (inactive)
CC(=O)[C@H]1CC[C@H]2[C@@H]3CC[C@H]4C[C@H](O)CC[C@]4(C)[C@H]3C(=O)C[C@]12C [Alfaxalone]	1.12	1.03	1.02	1.13	1.06 (inactive)	0.957 (inactive)	0.959 (inactive)	0.994 (inactive)	1.06 (inactive)	1 (inactive)	1.02 (inactive)	0.913 (inactive)
CCC1(c2ccc(N)cc2)CCC(=O)NC1=O (configuration not stated) [Glutethimide, para-amino]	0.956	1.01	0.979	1.14	1.12 (inactive)	1.02 (inactive)	1.04 (inactive)	0.992 (inactive)	1.02 (inactive)	0.974 (inactive)	0.993 (inactive)	1 (inactive)
CC(C)(C)C(O)C(Oc1ccc(Cl)cc1)n1cncn1 (configuration not stated)	0.989	1.11	0.994	0.928	0.993 (inactive)	0.962 (inactive)	0.998 (inactive)	1.08 (inactive)	0.999 (inactive)	0.937 (inactive)	1 (inactive)	0.975 (inactive)
CC(C)OC(=O)C(C(=O)OC(C)C)=C1SCCS1	1.07	0.971	1.02	1.08	0.989 (inactive)	0.999 (inactive)	1 (inactive)	1.02 (inactive)	1 (inactive)	0.976 (inactive)	1 (inactive)	0.956 (inactive)
CC(C)(C)c1ccc(CSc2cnn(C(C)(C)C)c(=O)c2Cl)cc1	0.838	0.995	1.01	1.13	1 (inactive)	1.02 (inactive)	0.997 (inactive)	0.97 (inactive)	1.01 (inactive)	1.04 (inactive)	1 (inactive)	0.948 (inactive)
C[C@@H]1CC[C@H]2[C@@H](C)C(=O)O[C@@H]3O[C@@]4(C)CC[C@@H]1[C@]32OO4 [Artemisinin]	0.953	0.972	1.02	1.13	1.01 (inactive)	1.02 (inactive)	1.03 (inactive)	1.01 (inactive)	1.01 (inactive)	0.966 (inactive)	1.01 (inactive)	1.03 (inactive)
CC[C@H]1CCC[C@H](O[C@H]2CC[C@H](N(C)C)[C@@H](C)O2)[C@@H](C)C(=O)C2=C[C@@H]3[C@@H](C=C(C)[C@@H]4C[C@@H](O[C@@H]5O[C@@H](C)[C@H](OC)[C@@H](OC)[C@H]5OC)C[C@@H]34)[C@@H]2CC(=O)O1.CC[C@H]1CCC[C@H](O[C@H]2CC[C@H](N(C)C)[C@@H](C)O2)[C@@H](C)C(=O)C2=C[C@H]3[C@@H]4C[C@H](O[C@@H]5O[C@@H](C)[C@H](OC)[C@@H](OC)[C@H]5OC)C[C@H]4C=C[C@H]3C2CC(=O)O1	1.03	0.983	1.01	0.919	0.93 (inactive)	0.96 (inactive)	0.984 (inactive)	1.02 (inactive)	0.991 (inactive)	1.01 (inactive)	0.992 (inactive)	0.982 (inactive)
CC1(C)CON(Cc2ccccc2Cl)C1=O	0.972	0.994	0.994	0.976	1.02 (inactive)	1.02 (inactive)	1.01 (inactive)	1.01 (inactive)	1 (inactive)	1.02 (inactive)	0.986 (inactive)	0.993 (inactive)
CC(=NC#N)N(C)Cc1ccc(Cl)nc1	0.969	0.971	0.989	1.13	1.02 (inactive)	0.985 (inactive)	1.02 (inactive)	1.02 (inactive)	0.979 (inactive)	1.01 (inactive)	0.992 (inactive)	1.05 (inactive)
CN(C)C(=O)Oc1cc(OC(=O)N(C)C)cc(C(O)CNC(C)(C)C)c1 (configuration not stated) [Bambuterol hydrochloride]	1.09	1.03	1	1.18	1.03 (inactive)	1.03 (inactive)	1.02 (inactive)	0.988 (inactive)	1.03 (inactive)	1 (inactive)	0.995 (inactive)	1.02 (inactive)
OC(Cn1cncn1)(c1ccc(F)cc1)c1ccccc1F (configuration not stated)	1.15	1.06	1.01	0.99	1.01 (inactive)	0.985 (inactive)	0.984 (inactive)	1.03 (inactive)	1.02 (inactive)	1.03 (inactive)	0.992 (inactive)	0.948 (inactive)

— the supplement of paper PMC12494721
